Results as given in PubChem BioAssay (Tox21).
Inconclusive results are not listed. The source made the active and inactive calls. Unless noted, calls come from the whole dose curve; as a rule, active = well fitted curve in the direction sought with a large enough effect in the repeat runs; inconclusive = weak or mixed curves; inactive = no such curve, though single readings can be large; an effect the other way counts as inactive or inconclusive.

Legend:
[1] = qHTS assay to identify aromatase inhibitors - cell viability counter screen (AID 743084);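 note: cells stimulated with testosterone during compound exposure; nearly all actives have a fitted effect of over 55% in size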
[2] = qHTS assay to identify small molecule that activate the aryl hydrocarbon receptor (AhR) signaling pathway - cell viability counter screen (AID 743086);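 note: HepG2 liver cells carrying the AhR DRE luciferase reporter; series mostly up to about 70 µM; nearly all actives have a fitted effect of over 45% in size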
Outline: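 Cytotoxicity counter screen: CellTiter-Fluor signal (30 min, 37 C) in 4000 HepG2 cells/well carrying the DRE-luciferase reporter, following 24 h compound exposure at 37 C.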

[3] = target: Peroxisome proliferator-activated receptor gamma (Homo sapiens) (UniProt P37231); experiment: qHTS assay to identify small molecule agonists of the peroxisome proliferator-activated receptor gamma (PPARg) signaling pathway (AID 743094; active = well fitted activation curve with a large enough effect in the signal ratio in the repeat runs, not every such curve was filed as active; the % refers to the signal ratio)
Sequence of Peroxisome proliferator-activated receptor gamma (Homo sapiens) (P37231 whole entry, looked up): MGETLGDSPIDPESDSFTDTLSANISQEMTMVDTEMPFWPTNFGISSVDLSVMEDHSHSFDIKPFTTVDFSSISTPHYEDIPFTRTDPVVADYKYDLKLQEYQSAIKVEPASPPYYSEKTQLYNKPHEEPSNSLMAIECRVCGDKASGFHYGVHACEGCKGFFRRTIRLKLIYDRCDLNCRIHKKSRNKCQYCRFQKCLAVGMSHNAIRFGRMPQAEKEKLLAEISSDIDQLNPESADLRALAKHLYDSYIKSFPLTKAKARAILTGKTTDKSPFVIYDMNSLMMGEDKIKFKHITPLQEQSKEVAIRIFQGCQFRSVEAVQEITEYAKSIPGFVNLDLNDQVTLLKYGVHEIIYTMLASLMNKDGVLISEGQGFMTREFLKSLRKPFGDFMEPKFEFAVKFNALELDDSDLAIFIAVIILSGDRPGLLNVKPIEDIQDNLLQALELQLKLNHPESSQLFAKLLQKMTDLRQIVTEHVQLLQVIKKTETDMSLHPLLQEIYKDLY
Outline: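 Compounds dissolved in DMSO were added to PPARg UAS-bla HEK293H cells for 17 h at 37C, and reporter expression was quantified by fluorescence intensity after 1 h with LiveBLAzer B/G FRET substrate.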

[4] = qHTS assay to identify small molecule antagonists of the peroxisome proliferator-activated receptor gamma (PPARg) signaling pathway - cell viability counter screen (AID 743194); settings: Potency: co-treated with 50 nM rosiglitazone; note: nearly all actives have a fitted effect of over 55% in size
Outline: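 Viability was measured as CellTiter-Glo luminescence in GeneBLAzer PPARg UAS-bla HEK293H cells. These cells had been exposed 17 h at 37 C to compounds together with rosiglitazone at 50 nM final, with the beta-lactamase readout taken in the same wells.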

[5] = qHTS assay for small molecule agonists of the antioxidant response element (ARE) signaling pathway (AID 743202; active = well fitted activation curve with a large enough effect in the signal ratio in the repeat runs, not every such curve was filed as active; the % refers to the signal ratio)
Outline: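 Quantitative high-throughput format in HepG2 cells bearing an integrated ARE-beta-lactamase reporter. Compound exposure lasted 16 h at 37 C, and fluorescence was read 2 h after adding LiveBLAzer B/G substrate at room temperature.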

[6] = qHTS assay for small molecule agonists of the antioxidant response element (ARE) signaling pathway - cell viability counter screen (AID 743203; calls by dose curve; note: nearly all actives have a fitted effect of over 55% in size)
Outline: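 Following 16 hrs of compound treatment at 37C, HepG2 cells with an ARE-controlled beta-lactamase gene were lysed with CellTiter-Glo. Luminescence was read after 30 min at room temperature.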

[7] = qHTS assay for small molecule activators of the heat shock response signaling pathway - cell viability counter screen (AID 743209); note: nearly all actives have a fitted effect of over 50% in size
Outline: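 Readout: CellTiter-Glo luminescence, 30 min at room temperature. System: HSE-bla HeLa cells, 1500/well, plated overnight. Treatment: compounds in DMSO, 5 h at 37 C.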

[8] = qHTS assay for small molecule activators of the heat shock response signaling pathway (AID 743210; active = well fitted activation curve with a large enough effect in the signal ratio in the repeat runs, with a control signal flat, not every such curve was filed as active; the % refers to the signal ratio;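 note: HeLa cells with beta-lactamase reporter driven by heat shock elements; series mostly up to about 63 µM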)
Outline: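 HeLa HSE-bla cells, overnight plating; cpd in DMSO 5 h, 37 C; LiveBLAzer B/G FRET substrate 2.5 h RT; fluorescence intensity read.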

[9] = qHTS assay to identify small molecule agonists of the peroxisome proliferator-activated receptor delta (PPARd) signaling pathway - cell viability counter screen (AID 743211); note: nearly all actives have a fitted effect of over 55% in size
Outline: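 Read-out: CellTiter-Glo luminescence, 30 min RT, measured in the same wells as the beta-lactamase reporter. Cells: GeneBLAzer PPAR delta UAS-bla HEK293H, 3000 cells/well, compound exposure 17 h at 37C.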

[10] = target: Peroxisome proliferator-activated receptor delta (Homo sapiens) (UniProt Q03181); experiment: qHTS assay to identify small molecule agonists of the peroxisome proliferator-activated receptor delta (PPARd) signaling pathway (AID 743212; calls by dose curve)
Sequence of Peroxisome proliferator-activated receptor delta (Homo sapiens) (Q03181 whole entry, looked up): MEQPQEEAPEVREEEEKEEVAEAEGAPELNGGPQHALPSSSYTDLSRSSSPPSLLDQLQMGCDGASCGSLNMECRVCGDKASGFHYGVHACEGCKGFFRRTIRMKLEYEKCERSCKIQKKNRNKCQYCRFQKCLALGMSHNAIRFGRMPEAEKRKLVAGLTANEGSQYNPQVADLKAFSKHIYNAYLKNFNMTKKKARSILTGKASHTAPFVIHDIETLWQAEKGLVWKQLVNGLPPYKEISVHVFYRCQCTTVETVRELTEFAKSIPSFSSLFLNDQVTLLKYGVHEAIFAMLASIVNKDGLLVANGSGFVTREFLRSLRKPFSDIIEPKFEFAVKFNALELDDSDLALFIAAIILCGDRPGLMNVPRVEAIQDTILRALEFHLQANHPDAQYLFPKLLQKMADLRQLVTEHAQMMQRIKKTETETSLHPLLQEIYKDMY
Outline: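 HEK293H PPARd-bla cells; 5 h preincubation 37 C/5% CO2; compound (DMSO) 37 C; LiveBLAzer B/G FRET substrate 2 h RT; fluorescence intensity.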

[11] = target: Peroxisome proliferator-activated receptor delta (Homo sapiens) (UniProt Q03181); experiment: qHTS assay to identify small molecule antagonists of the peroxisome proliferator-activated receptor delta (PPARd) signaling pathway (AID 743215; active = well fitted inhibition curve with a large enough effect in the signal ratio in the repeat runs, not every such curve was filed as active; the % refers to the signal ratio;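 note: cells stimulated with agonist L165041 at 300 nM final during compound exposure; series mostly up to about 62 µM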)
Outline: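 HEK293H UAS-bla, PPARd; agonist L165041 300 nM final with cpd in DMSO; 37 C 17 h; FRET substrate, RT 2 h; fluorescence intensity.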

[12] = qHTS assay to identify small molecule agonists of the farnesoid-X-receptor (FXR) signaling pathway - cell viability counter screen (AID 743218); note: nearly all actives have a fitted effect of over 45% in size
Outline: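 Parallel cytotoxicity test: compound-treated (16 h, 37 C) HEK 293T FXR-bla reporter cells were lysed with CellTiter-Glo and luminescence recorded.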

[13] = target: Bile acid receptor (Homo sapiens) (UniProt Q96RI1); experiment: qHTS assay to identify small molecule agonists of the farnesoid-X-receptor (FXR) signaling pathway (AID 743220; active = well fitted activation curve with a large enough effect in the signal ratio in the repeat runs, not every such curve was filed as active; the % refers to the signal ratio)
Sequence of Bile acid receptor (Homo sapiens) (Q96RI1 whole entry, looked up): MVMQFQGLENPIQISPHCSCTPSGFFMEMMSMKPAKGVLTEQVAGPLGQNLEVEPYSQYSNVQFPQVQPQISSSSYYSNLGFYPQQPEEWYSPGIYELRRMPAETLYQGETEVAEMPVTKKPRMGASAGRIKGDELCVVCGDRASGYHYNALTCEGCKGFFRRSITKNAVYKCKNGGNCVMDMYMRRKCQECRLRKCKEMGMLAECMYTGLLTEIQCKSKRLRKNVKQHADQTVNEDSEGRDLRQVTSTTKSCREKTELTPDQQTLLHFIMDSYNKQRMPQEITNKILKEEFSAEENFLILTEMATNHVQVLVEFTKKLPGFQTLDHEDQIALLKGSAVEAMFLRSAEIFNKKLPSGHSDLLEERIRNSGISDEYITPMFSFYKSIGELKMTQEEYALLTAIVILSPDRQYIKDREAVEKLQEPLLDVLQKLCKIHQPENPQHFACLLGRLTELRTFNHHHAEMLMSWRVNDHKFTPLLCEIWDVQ
Outline: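 Beta-lactamase reporter under UAS control in GeneBLAzer FXR HEK 293T cells (5000/well) measured with LiveBLAzer FRET substrate after 2 h at room temperature. Compound exposure lasted 16 h at 37C.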

[14] = qHTS assay to identify small molecule antagonists of the farnesoid-X-receptor (FXR) signaling pathway - cell viability counter screen (AID 743221; active = well fitted cell-killing curve with a large enough effect in the repeat runs, not every such curve was filed as active; note: nearly all actives have a fitted effect of over 50% in size)
Outline: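 HEK 293T FXR-bla cells, 5 h pre-incubation; compound + CDCA 50 uM final, 16 h, 37 C; beta-lactamase FRET read first, then CellTiter-Glo luminescence, 30 min RT.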

[15] = target: Vitamin D3 receptor (Homo sapiens) (UniProt P11473); experiment: qHTS assay to identify small molecule agonists of the vitamin D receptor (VDR) signaling pathway (AID 743222; calls by dose curve)
Sequence of Vitamin D3 receptor (Homo sapiens) (P11473 whole entry, looked up): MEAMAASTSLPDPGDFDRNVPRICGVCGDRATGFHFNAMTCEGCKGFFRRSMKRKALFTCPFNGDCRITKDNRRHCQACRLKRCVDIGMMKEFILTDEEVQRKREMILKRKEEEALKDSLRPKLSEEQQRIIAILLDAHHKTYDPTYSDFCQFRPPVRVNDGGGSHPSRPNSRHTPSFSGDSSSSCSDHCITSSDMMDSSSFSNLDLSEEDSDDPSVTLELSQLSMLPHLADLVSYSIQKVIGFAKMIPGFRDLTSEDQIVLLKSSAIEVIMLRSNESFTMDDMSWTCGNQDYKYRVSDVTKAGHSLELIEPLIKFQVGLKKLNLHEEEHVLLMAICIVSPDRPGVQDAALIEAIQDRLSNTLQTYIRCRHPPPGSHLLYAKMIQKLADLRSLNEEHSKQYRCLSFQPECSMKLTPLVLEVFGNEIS
Outline: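 In VDR-bla cells, compound-induced beta-lactamase expression is quantified by FRET substrate fluorescence. Treatment lasts 16 h at 37C; substrate develops 2 h at room temperature.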

[16] = target: Vitamin D3 receptor (Homo sapiens) (UniProt P11473); experiment: qHTS assay to identify small molecule antagonists of the vitamin D receptor (VDR) signaling pathway (AID 743223; active = well fitted inhibition curve with a large enough effect in the signal ratio in the repeat runs, not every such curve was filed as active; the % refers to the signal ratio)
Outline: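 Beta-lactamase reporter read-out: FRET substrate fluorescence after 2 h at room temperature, following 16 h exposure of VDR-bla cells to test compound plus 3 nM (final) 1alpha,25-dihydroxyvitamin D3 agonist at 37C.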

[17] = qHTS assay to identify small molecule antagonists of the peroxisome proliferator-activated receptor delta (PPARd) signaling pathway - cell viability counter screen (AID 743213); note: nearly all actives have a fitted effect of over 50% in size
Outline: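 HEK293H PPARd UAS-bla cells, 5 h pre-incubation, compound + L165041 300 nM final, 17 h 37 C; B/G FRET substrate 2 h RT; then CellTiter-Glo 30 min RT, luminescence.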

[18] = target: Peroxisome proliferator-activated receptor gamma (Homo sapiens) (UniProt P37231); experiment: qHTS assay to identify small molecule antagonists of the peroxisome proliferator-activated receptor gamma (PPARg) signaling pathway (AID 743191; calls by dose curve; note: series mostly up to about 63 µM; nearly all actives have a fitted effect of over 30% in size)
Outline: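 Beta-lactamase reporter under UAS control in HEK293H PPARg-bla cells; compound treatment 17 h at 37C. Read-out: fluorescence intensity after 1 h room-temperature incubation with LiveBLAzer B/G FRET substrate.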

[19] = target: Bile acid receptor (Homo sapiens) (UniProt Q96RI1); experiment: qHTS assay to identify small molecule antagonists of the farnesoid-X-receptor (FXR) signaling pathway (AID 743217; active = well fitted inhibition curve with a large enough effect in the signal ratio in the repeat runs, not every such curve was filed as active; the % refers to the signal ratio)
Outline: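 GeneBLAzer FXR-UAS-bla HEK 293T, CDCA-stimulated (50 uM final). Compound treatment 16 h, 37 °C. Detection: beta-lactamase cleavage of B/G FRET substrate, fluorescence.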

Measured: Potency

CCC(C(N)=O)N1CCCC1=O (stereo not drawn)
inactive: [1] | [2] | [3] | [4] | [5] | [6] | [7] | [8] | [9] | [10] | [11] | [12] | [13] | [14] | [15] | [16]

CCOC(=O)c1ncn2c1CN(C)C(=O)c1c(I)cccc1-2
inactive: [1] | [2] | [3] | [4] | [6] | [7] | [8] | [9] | [10] | [17] | [11] | [12] | [13] | [14] | [15]

CCCN1CCC[C@@H]2Cc3nc(N)ncc3C[C@H]21
inactive: [1] | [2] | [3] | [4] | [6] | [7] | [9] | [12] | [14] | [15] | [16]

O=C1CCCCC1Cl (stereo not drawn)
inactive: [1] | [2] | [18] | [4] | [6] | [7] | [9] | [10] | [17] | [11] | [19] | [12] | [13] | [14] | [15] | [16]

CCCOc1nn(C(=O)NS(=O)(=O)c2ccccc2C(=O)OC)c(=O)n1C
inactive: [1] | [2] | [3] | [4] | [5] | [6] | [7] | [9] | [10] | [17] | [11] | [14] | [15]

ClCOCCl
inactive: [1] | [2] | [4] | [5] | [6] | [7] | [8] | [9] | [10] | [17] | [11] | [19] | [12] | [13] | [15]

C#CCOC(=O)/C=C(C)/C=C/CC(C)CCCC(C)C (stereo not drawn)
inactive: [1] | [2] | [3] | [18] | [4] | [7] | [8] | [9] | [10] | [11] | [19] | [12] | [13] | [14] | [15] | [16]

CC(C)(C)C(=O)Cl
inactive: [1] | [2] | [18] | [4] | [5] | [6] | [7] | [9] | [10] | [11] | [19] | [12] | [14]

CCOC1Oc2ccc(OS(C)(=O)=O)cc2C1(C)C (stereo not drawn)
inactive: [1] | [2] | [3] | [18] | [4] | [7] | [9] | [10] | [17] | [11] | [12] | [14] | [15]

C/C(=N\NC(=O)Nc1cc(F)cc(F)c1)c1ncccc1C(=O)O
inactive: [1] | [2] | [3] | [4] | [5] | [7] | [8] | [9] | [17] | [19] | [13] | [15] | [16]

CC(C)(C)NC[C@H](O)c1ccc(O)cc1Cl
inactive: [1] | [2] | [18] | [4] | [5] | [7] | [8] | [9] | [10] | [17] | [11] | [19] | [12] | [13] | [14] | [15] | [16]
